Paper PMC7862700, “An all-to-all approach to the identification of sequence-specific readers for epigenetic DNA modifications on cytosine”

Legend:
Test in all cases: DAPPL (digital affinity profiling via proximity ligation, sequencing); 10 mM Tris-HCl pH 7.5, 50 mM NaCl, 1 mM DTT, 4% glycerol, room temperature, 30 min; GST-TFs on glutathione beads, 16-mer random dsDNA library, 0.1% formaldehyde crosslink after washing; high values mean tight binding
FLI1 = target: T1, FLI1 (Homo sapiens, UniProt Q01543 1-452); conditions: protein: recombinant; tags: N-terminal GST; dsDNA, one strand shown
T1 sequence: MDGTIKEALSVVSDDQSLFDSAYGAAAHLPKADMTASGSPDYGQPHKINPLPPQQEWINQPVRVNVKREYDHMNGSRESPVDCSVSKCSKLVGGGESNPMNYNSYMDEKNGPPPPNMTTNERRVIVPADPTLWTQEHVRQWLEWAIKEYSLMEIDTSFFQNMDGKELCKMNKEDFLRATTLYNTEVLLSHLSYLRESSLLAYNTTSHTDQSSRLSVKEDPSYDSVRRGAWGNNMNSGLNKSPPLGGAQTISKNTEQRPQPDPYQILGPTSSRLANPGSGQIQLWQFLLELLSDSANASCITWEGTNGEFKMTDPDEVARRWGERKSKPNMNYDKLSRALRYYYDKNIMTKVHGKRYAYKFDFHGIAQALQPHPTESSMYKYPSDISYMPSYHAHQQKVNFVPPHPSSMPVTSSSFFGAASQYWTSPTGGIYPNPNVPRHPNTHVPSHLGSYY
In short: (§1)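 A tag-only sample was pooled with DNA-barcoded human transcription factors that had been expressed in yeast as GST fusions and captured on glutathione beads. The pools were incubated for 30 min at room temperature with 200 nmole of a random double-stranded 16-mer DNA library in Tris/NaCl/DTT/glycerol buffer, then washed, crosslinked with 0.1% formaldehyde, proximity-ligated (BsaI/T4 ligase, 1 h, 37 °C), PCR-amplified and sequenced on an Illumina NextSeq500. Binding signal is each hexamer's read frequency for a factor divided by its frequency for the tag-only sample.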

ELK1 = target: T2, ELK1 (Homo sapiens, UniProt P19419 1-428); conditions: protein: recombinant; tags: N-terminal GST; dsDNA, one strand shown
T2 sequence: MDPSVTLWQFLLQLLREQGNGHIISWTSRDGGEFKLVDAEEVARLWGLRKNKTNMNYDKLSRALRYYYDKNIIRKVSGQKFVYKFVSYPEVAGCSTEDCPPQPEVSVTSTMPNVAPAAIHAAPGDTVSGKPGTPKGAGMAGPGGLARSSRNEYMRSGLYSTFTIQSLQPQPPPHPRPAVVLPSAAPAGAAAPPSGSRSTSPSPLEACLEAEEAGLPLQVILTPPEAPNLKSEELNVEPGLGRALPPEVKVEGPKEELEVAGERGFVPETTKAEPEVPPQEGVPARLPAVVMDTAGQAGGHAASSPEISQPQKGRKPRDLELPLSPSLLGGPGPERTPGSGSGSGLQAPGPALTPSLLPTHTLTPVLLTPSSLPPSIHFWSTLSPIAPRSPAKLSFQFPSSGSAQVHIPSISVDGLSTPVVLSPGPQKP
In short: as §1

GABPA = target: T3, GABPA (Homo sapiens, UniProt Q06546 1-454); conditions: protein: recombinant; tags: N-terminal GST; dsDNA, one strand shown
T3 sequence: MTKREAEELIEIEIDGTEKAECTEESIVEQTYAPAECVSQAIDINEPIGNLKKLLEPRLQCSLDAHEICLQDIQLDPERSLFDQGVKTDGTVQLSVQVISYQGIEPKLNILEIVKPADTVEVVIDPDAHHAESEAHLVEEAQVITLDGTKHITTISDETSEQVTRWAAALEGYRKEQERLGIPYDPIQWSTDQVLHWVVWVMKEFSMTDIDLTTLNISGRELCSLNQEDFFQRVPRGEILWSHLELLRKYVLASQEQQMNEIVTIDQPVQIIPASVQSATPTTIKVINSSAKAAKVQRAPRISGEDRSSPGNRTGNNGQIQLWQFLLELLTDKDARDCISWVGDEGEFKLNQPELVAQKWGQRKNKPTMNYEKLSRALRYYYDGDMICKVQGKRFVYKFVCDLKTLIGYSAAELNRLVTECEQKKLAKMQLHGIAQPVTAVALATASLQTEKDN
In short: as §1

ERG = target: T4, ERG (Homo sapiens, UniProt P11308 1-479); conditions: protein: recombinant; tags: N-terminal GST; dsDNA, one strand shown
T4 sequence: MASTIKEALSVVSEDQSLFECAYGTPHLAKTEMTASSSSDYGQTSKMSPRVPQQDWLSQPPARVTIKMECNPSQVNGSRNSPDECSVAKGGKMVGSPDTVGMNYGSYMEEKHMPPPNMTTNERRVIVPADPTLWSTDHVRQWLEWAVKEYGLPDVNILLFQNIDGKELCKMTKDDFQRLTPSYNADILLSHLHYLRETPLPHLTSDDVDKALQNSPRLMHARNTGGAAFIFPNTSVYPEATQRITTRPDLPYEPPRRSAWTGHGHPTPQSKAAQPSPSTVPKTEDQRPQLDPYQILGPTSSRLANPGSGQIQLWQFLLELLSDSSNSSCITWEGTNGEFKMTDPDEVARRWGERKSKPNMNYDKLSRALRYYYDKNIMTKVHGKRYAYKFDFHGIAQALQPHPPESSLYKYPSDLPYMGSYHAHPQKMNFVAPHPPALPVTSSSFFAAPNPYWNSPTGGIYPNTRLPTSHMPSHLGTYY
In short: as §1

ELF1 = ELF1 (Homo sapiens, UniProt P32519 1-619); conditions: protein: recombinant; tags: N-terminal GST; dsDNA, one strand shown
In short: as §1

EHF = target: T5, EHF (Homo sapiens, UniProt Q9NZC4 1-300); conditions: protein: recombinant; tags: N-terminal GST; dsDNA, one strand shown
T5 sequence: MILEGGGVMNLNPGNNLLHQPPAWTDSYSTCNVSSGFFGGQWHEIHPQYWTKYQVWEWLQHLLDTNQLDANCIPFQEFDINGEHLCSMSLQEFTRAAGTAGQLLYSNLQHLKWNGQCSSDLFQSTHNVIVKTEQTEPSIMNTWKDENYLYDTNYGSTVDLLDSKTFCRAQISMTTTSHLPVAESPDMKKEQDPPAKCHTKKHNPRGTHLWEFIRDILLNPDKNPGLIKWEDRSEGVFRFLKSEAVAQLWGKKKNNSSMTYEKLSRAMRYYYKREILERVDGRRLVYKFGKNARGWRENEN
In short: as §1

SPIB = SPIB (Homo sapiens, UniProt Q01892 1-262); conditions: protein: recombinant; tags: N-terminal GST; dsDNA, one strand shown
In short: as §1

ELK3 = target: T6, ELK3 (Homo sapiens, UniProt P41970 1-407); conditions: protein: recombinant; tags: N-terminal GST; dsDNA, one strand shown
T6 sequence: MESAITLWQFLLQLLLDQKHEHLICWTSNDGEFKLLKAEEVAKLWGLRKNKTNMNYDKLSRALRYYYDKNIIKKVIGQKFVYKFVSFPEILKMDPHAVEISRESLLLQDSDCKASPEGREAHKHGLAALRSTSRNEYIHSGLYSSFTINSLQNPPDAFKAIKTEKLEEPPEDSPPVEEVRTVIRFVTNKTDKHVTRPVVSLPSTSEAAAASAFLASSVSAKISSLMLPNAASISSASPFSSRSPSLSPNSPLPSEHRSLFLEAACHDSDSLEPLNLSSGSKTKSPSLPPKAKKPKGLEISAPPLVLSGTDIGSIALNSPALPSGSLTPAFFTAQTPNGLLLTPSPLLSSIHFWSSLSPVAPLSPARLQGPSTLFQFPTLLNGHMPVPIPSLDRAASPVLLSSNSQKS
In short: as §1

FEV = target: T7, FEV (Homo sapiens, UniProt Q99581 1-238); conditions: protein: recombinant; tags: N-terminal GST; dsDNA, one strand shown
T7 sequence: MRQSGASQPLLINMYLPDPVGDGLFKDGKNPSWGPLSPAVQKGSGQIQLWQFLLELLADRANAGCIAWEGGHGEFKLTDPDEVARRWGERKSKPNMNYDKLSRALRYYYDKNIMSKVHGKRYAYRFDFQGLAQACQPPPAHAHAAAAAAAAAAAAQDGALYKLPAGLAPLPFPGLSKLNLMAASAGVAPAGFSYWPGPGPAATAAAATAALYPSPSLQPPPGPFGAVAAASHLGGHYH
In short: as §1

ETV5 = ETV5 (Homo sapiens, UniProt P41161 1-510); conditions: protein: recombinant; tags: N-terminal GST; dsDNA, one strand shown
In short: as §1

HSF1 = HSF1 (Homo sapiens, UniProt Q00613 1-529); conditions: protein: recombinant; tags: N-terminal GST; chain copies: 3; dsDNA, one strand shown
In short: as §1

SPIC = target: T8, SPIC (Homo sapiens, UniProt Q8N5J4 1-248); conditions: protein: recombinant; tags: N-terminal GST; dsDNA, one strand shown
T8 sequence: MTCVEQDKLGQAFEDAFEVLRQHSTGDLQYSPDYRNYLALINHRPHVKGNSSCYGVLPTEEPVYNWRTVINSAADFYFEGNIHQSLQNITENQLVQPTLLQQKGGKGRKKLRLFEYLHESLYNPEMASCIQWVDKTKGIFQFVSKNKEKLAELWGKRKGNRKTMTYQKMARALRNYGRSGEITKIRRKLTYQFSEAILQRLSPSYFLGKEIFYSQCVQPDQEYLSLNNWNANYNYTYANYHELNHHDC
In short: as §1

ELF4 = ELF4 (Homo sapiens, UniProt Q99607 1-663); conditions: protein: recombinant; tags: N-terminal GST; dsDNA, one strand shown
In short: as §1

ELK4 = target: T9, ELK4 (Homo sapiens, UniProt P28324-2 1-405); conditions: protein: recombinant; tags: N-terminal GST; dsDNA, one strand shown
T9 sequence: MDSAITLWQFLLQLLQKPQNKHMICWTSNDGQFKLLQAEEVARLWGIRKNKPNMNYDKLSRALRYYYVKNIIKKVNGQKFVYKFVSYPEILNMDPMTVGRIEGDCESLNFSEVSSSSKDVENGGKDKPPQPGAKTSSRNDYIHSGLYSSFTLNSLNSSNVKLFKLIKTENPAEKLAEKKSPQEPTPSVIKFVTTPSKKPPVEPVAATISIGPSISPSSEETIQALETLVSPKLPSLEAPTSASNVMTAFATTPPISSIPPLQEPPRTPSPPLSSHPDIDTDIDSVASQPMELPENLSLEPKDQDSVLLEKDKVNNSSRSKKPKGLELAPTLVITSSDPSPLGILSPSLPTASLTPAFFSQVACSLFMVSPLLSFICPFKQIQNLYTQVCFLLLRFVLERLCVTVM
In short: as §1

ETV2 = target: T10, ETV2 (Homo sapiens, UniProt O00321 1-342); conditions: protein: recombinant; tags: N-terminal GST; dsDNA, one strand shown
T10 sequence: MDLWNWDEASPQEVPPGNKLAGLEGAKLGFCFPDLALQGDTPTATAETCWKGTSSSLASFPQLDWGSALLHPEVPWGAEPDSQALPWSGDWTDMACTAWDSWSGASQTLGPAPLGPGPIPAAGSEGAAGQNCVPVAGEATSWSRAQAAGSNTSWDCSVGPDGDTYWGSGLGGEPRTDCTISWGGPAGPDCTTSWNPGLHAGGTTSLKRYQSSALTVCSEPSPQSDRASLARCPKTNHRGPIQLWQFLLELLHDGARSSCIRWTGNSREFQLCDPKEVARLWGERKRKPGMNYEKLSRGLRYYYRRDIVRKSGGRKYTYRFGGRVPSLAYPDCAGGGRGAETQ
In short: as §1

ELF3 = target: T11, ELF3 (Homo sapiens, UniProt P78545 1-371); conditions: protein: recombinant; tags: N-terminal GST; dsDNA, one strand shown
T11 sequence: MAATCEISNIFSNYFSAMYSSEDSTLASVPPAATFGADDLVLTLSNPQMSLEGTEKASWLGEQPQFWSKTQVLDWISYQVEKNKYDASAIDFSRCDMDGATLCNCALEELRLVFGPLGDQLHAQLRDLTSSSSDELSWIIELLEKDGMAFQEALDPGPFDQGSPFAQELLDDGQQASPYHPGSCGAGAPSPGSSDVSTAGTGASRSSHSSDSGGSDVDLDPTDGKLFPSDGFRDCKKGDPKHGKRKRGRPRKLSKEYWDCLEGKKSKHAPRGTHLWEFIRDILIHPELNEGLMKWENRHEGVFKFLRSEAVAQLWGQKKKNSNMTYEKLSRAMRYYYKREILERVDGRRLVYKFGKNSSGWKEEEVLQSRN
In short: as §1

CRX = CRX (Homo sapiens, UniProt O43186 1-299); conditions: protein: recombinant; tags: N-terminal GST; dsDNA, one strand shown
In short: as §1

ETV1 = ETV1 (Homo sapiens, UniProt P50549 1-477); conditions: protein: recombinant; tags: N-terminal GST; dsDNA, one strand shown
In short: as §1

Sequence of CRX (O43186 whole entry): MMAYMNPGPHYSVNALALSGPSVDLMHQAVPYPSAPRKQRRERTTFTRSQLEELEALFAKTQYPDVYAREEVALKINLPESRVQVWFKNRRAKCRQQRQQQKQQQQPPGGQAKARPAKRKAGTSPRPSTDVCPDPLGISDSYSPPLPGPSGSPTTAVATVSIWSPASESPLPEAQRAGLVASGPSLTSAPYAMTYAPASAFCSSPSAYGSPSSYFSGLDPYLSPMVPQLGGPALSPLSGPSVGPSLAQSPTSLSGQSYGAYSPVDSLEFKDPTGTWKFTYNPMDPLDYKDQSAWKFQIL
Sequence of ETV5 (P41161 whole entry): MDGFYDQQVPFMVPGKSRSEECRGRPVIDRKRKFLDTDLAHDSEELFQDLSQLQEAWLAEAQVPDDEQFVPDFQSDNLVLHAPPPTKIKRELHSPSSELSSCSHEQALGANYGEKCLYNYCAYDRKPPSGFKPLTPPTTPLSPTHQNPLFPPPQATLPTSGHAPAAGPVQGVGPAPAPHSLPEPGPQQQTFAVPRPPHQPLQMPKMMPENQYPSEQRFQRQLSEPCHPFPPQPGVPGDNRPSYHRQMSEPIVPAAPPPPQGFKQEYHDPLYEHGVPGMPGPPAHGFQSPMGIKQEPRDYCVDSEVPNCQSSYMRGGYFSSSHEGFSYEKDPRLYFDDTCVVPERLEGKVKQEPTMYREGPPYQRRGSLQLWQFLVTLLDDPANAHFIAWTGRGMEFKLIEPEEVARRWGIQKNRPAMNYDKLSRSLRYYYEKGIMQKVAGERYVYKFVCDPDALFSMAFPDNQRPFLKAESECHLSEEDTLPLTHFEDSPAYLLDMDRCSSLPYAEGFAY
Sequence of ELF4 (Q99607 whole entry): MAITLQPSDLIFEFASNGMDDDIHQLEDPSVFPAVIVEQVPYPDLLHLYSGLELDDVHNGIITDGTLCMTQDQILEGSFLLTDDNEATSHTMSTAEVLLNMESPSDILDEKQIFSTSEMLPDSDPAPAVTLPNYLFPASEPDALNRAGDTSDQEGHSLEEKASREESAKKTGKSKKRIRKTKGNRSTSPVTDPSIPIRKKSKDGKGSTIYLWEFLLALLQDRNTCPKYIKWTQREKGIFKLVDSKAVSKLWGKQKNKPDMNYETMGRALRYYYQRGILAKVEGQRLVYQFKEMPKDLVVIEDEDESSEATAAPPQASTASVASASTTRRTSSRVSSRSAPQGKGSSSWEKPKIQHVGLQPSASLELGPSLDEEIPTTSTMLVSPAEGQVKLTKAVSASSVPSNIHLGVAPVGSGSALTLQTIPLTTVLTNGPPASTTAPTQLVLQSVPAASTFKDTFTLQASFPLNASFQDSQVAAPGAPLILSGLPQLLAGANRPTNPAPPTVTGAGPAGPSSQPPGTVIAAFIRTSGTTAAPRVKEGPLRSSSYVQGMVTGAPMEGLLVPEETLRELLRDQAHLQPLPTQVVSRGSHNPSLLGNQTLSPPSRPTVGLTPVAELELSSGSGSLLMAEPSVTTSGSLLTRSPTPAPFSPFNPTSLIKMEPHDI
Sequence of SPIB (Q01892 whole entry): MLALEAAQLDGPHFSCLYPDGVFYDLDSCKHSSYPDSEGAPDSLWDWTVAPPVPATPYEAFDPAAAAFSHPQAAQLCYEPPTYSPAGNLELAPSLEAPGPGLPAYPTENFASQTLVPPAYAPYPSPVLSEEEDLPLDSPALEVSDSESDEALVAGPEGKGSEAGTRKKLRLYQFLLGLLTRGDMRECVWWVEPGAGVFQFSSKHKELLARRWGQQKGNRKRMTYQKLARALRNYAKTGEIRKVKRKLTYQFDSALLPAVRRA
Sequence of HSF1 (Q00613 whole entry): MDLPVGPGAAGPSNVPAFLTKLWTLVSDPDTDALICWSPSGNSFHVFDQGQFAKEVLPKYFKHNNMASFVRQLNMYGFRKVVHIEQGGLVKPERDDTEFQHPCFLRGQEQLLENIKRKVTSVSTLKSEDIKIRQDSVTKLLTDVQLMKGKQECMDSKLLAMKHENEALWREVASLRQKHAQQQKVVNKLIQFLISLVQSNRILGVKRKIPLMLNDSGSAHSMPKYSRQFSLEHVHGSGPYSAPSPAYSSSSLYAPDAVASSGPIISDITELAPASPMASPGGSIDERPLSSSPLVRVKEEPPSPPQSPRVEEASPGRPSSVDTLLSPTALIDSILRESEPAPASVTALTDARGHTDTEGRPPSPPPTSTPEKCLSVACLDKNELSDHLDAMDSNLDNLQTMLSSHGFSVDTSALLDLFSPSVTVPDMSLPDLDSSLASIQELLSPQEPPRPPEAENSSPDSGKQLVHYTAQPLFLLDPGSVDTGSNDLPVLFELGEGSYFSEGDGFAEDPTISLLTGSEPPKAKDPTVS
Sequence of ETV1 (P50549 whole entry): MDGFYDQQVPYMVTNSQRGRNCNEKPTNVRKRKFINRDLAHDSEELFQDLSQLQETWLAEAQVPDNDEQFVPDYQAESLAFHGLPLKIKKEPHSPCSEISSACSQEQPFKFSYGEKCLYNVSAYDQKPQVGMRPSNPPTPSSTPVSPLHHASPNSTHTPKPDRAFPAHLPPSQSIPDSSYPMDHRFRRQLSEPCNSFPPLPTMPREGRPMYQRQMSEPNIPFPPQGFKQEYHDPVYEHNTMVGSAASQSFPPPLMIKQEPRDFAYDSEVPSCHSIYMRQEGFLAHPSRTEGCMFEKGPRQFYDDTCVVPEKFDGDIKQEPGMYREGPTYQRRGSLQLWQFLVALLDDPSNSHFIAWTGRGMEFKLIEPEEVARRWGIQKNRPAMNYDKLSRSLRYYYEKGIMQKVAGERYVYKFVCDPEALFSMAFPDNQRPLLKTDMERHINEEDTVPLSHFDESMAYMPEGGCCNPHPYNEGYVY
Sequence of ELF1 (P32519 whole entry): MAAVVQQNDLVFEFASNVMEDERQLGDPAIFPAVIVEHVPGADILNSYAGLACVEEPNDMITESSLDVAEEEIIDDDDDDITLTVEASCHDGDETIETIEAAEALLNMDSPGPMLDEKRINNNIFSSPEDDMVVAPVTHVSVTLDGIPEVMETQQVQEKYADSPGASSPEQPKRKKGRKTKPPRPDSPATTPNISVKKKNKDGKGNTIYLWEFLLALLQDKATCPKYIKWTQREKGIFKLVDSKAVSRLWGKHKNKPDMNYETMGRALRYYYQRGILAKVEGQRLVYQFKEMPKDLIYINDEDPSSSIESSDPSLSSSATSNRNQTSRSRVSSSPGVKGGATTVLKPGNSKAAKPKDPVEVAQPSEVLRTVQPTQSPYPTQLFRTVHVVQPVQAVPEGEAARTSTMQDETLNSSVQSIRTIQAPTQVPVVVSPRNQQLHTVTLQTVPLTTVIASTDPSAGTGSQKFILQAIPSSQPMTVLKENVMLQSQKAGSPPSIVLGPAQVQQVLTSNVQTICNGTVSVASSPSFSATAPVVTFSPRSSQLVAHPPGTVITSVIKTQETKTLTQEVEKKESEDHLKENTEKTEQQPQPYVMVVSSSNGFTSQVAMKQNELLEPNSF

ATTAGC was tested, and the binding signal (FLI1) was 1.17 fold enrichment (6-mer frequency, TF over GST control), the binding signal (ELK1) was 1.08 fold enrichment (6-mer frequency, TF over GST control) and the binding signal (GABPA) was 1.08 fold enrichment (6-mer frequency, TF over GST control). For the same sequence, the binding signal (ERG) was 1.15 fold enrichment (6-mer frequency, TF over GST control), the binding signal (ELF1) was 1.11 fold enrichment (6-mer frequency, TF over GST control) and the binding signal (EHF) was 1.07 fold enrichment (6-mer frequency, TF over GST control). The binding signal (SPIB) was 1.03 fold enrichment (6-mer frequency, TF over GST control), the binding signal (ELK3) was 1.09 fold enrichment (6-mer frequency, TF over GST control) and the binding signal (FEV) was 1.05 fold enrichment (6-mer frequency, TF over GST control). The binding signal (ETV5) was 1.04 fold enrichment (6-mer frequency, TF over GST control), the binding signal (HSF1) was 1.87 fold enrichment (6-mer frequency, TF over GST control) and the binding signal (SPIC) was 1.22 fold enrichment (6-mer frequency, TF over GST control). The binding signal (ELF4) was 1.15 fold enrichment (6-mer frequency, TF over GST control), the binding signal (ELK4) was 1.14 fold enrichment (6-mer frequency, TF over GST control) and the binding signal (ETV2) was 1.13 fold enrichment (6-mer frequency, TF over GST control). The binding signal (ELF3) was 1.14 fold enrichment (6-mer frequency, TF over GST control), the binding signal (CRX) was 2.83 fold enrichment (6-mer frequency, TF over GST control) and the binding signal (ETV1) was 1.16 fold enrichment (6-mer frequency, TF over GST control).
